# Records with an inconclusive call do not appear. Unmarked numbers belong to inactive results. Activity calls are given as the source filed them. Calls come from the whole dose curve; as a rule, active = well fitted curve in the direction sought with a large enough effect; inconclusive = small, poorly fitted or top-dose-only effect, or another doubt; inactive = no such curve, though single readings can be large; an effect the other way counts as inactive or inconclusive.
# What was measured:
# [1] = target: Aldehyde dehydrogenase, mitochondrial (Homo sapiens) (UniProt P05091); assay: qHTS for Inhibitors of the Aldehyde Dehydrogenase Family (ALDH2) Primary screen (AID 2061308); conditions: ALDH2 enzyme inhibition qHTS, 1536-well; series mostly up to 56 µM;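 note: plate controls were vehicle for no effect and reference inhibitor for full effect; nearly all actives have a fitted effect of over 55% in size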
# [2] = target: Retinaldehyde dehydrogenase 3 (Homo sapiens) (UniProt P47895); assay: qHTS for Inhibitors of the Aldehyde Dehydrogenase Family (ALDH1A3) Primary screen (AID 2061315); conditions: ALDH inhibition qHTS; series mostly up to 56 µM;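 note: plate controls were DMSO vehicle for no effect and reference inhibitor for full effect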
# [3] = BET inhibitor-based combinations targeting novel dependencies in MECOM-rearranged (r) AML: SET-2 cell line (AID 2202231); conditions: SET-2 AML cells viability, CellTiter-Glo luminescence, 48 h; viability: active compounds read low, concentration not given here; note: nearly all actives have a fitted effect of over 35% in size; note: potency is the fitted concentration of half-maximal effect;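 for viability: plate controls were DMSO treated cells for no effect and wells without cells for full effect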
# Procedure, shortened: (§1)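 Each compound was tested at eleven concentrations on cells seeded at 500/well. After two days' incubation, ATP-based luminescence reported viability; responses relative to DMSO and blank wells yielded AUC and cell-line-centred Z-AUC.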
# [4] = BET inhibitor-based combinations targeting novel dependencies in MECOM-rearranged (r) AML: OCI-AML3 cell line (AID 2202232); conditions: CellTiter-Glo luminescence, 48 h; Potency: OCI-AML3 viability; series mostly up to 46 µM; note: nearly all actives have a fitted effect of over 35% in size; note: potency is the fitted concentration of half-maximal effect
# Procedure, shortened: as §1
# [5] = BET inhibitor-based combinations targeting novel dependencies in MECOM-rearranged (r) AML: UCSD-AML1 cell line (AID 2202235); conditions: UCSD-AML1 AML cells viability, CellTiter-Glo, 48 h; series mostly up to 46 µM; note: nearly all actives have a fitted effect of over 40% in size; note: potency is the fitted concentration of half-maximal effect
# Procedure, shortened: (§2)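 First, 500 cells per well were seeded; next, drugs were pinned as 11-point doses; then plates sat 48 hr in the incubator; finally CellTiter-Glo was added and luminescence read, with AUC and Z-AUC computed.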
# [6] = BET inhibitor-based combinations targeting novel dependencies in MECOM-rearranged (r) AML: AML-191 cell line (AID 2202236; note: nearly all actives have a fitted effect of over 35% in size; note: potency is the fitted concentration of half-maximal effect); conditions: AML-191 viability, CellTiter-Glo luminescence, 48 h; series mostly up to 46 µM
# Procedure, shortened: as §1
# [7] = target: Retinaldehyde dehydrogenase 3 (Homo sapiens) (UniProt P47895); assay: qHTS for Inhibitors of the Aldehyde Dehydrogenase Family (ALDH1A3) Confirmatory screens (AID 2061311); conditions: ALDH inhibition qHTS; series mostly up to 46 µM; note: potency is the fitted concentration of half-maximal effect; nearly all actives have a fitted effect of over 60% in size
# [8] = target: Retinal dehydrogenase 2 (Homo sapiens) (UniProt O94788); assay: qHTS for Inhibitors of the Aldehyde Dehydrogenase Family (ALDH1A2) Confirmation screens (AID 2061314); conditions: ALDH1A2 enzyme inhibition qHTS confirmation; series mostly up to 45.9 µM; note: potency is the fitted concentration of half-maximal effect; nearly all actives have a fitted effect of over 65% in size
# [9] = target: Aldehyde dehydrogenase 1A1 (Homo sapiens) (UniProt P00352); assay: qHTS for Inhibitors of the Aldehyde Dehydrogenase Family (ALDH1A1) Confirmatory screens (AID 2061316); conditions: ALDH inhibition qHTS; series mostly up to 47.3 µM; note: potency is the fitted concentration of half-maximal effect; nearly all actives have a fitted effect of over 65% in size
# [10] = BET inhibitor-based combinations targeting novel dependencies in MECOM-rearranged (r) AML: MV-4-11 cell line (AID 2202233); conditions: MV-4-11 AML viability, CellTiter-Glo luminescence, 48 h; series mostly up to 46 µM; note: potency is the fitted concentration of half-maximal effect; nearly all actives have a fitted effect of over 45% in size
# Procedure, shortened: as §2
# [11] = BET inhibitor-based combinations targeting novel dependencies in MECOM-rearranged (r) AML: HNT-34 cell line (AID 2202234); conditions: HNT-34 AML viability, CellTiter-Glo luminescence, 48 h; series mostly up to 46 µM; note: potency is the fitted concentration of half-maximal effect; nearly all actives have a fitted effect of over 35% in size
# Procedure, shortened: as §2
# [12] = BET inhibitor-based combinations targeting novel dependencies in MECOM-rearranged (r) AML: AML-194 cell line (AID 2202237; note: nearly all actives have a fitted effect of over 40% in size; note: potency is the fitted concentration of half-maximal effect); conditions: AML-194 (MECOM-r AML) viability, CellTiter-Glo, 48 h; series mostly up to 46 µM
# Procedure, shortened: as §1
structure (smiles),measurement,setting,value
CO[C@H]1[C@H](O)[C@H](O[C@H]2CC[C@]3(C)C4CC[C@]5(C)[C@H](C6=CC(=O)OC6)CC[C@]5(O)C4CC[C@@H]3C2)O[C@@H](C)[C@@H]1O (stereo partly drawn),Potency,[1],inactive
same,Potency,[2],inactive
CC1=CC2/C=C(\C)CCC(O)C3OC(C)(C)OC3CC(=O)OC23C(=O)NC(CC(C)C)C3C1C (stereo not drawn),Potency,[1],inactive
same,Potency,[2],inactive
S=P(c1ccccc1)(c1ccccc1)c1c[nH]c2ccccc12,Potency,[1],inactive
same,Potency,[2],inactive
O=C1CCCC2=C1C(c1[nH]ncc1Cl)N=C(Nc1nc3ccc(F)cc3o1)N2 (stereo not drawn),Potency,[1],inactive
same,Potency,[2],inactive
O=C(O)c1ccc(O)c2ncc(N3CCCNCC3)cc12,Potency,[2],inactive
CC1(C)CC(O)CC(C)(C)N1O,viability,[3],115%
same,Potency,[4],inactive
same,Potency,[5],inactive
same,Potency,[6],inactive
[Cl][Pt].[NH2-].[NH2-].c1ccncc1,Potency,[7],11300 nM (active)
same,Potency,[8],17900 nM (active)
same,Potency,[9],7120 nM (active)
C#CCO[C@H]1CN2CCC1CC2,Potency,[1],inactive
same,Potency,[2],inactive
C=C1[C@@H](C)[C@H]2[C@H](Cc3ccccc3)NC(=O)[C@]23OC(=O)/C=C/C(=O)CCC[C@@H](C)C/C=C/[C@H]3[C@@H]1O,Potency,[2],inactive
C[C@@]12OC(=O)[C@]1([C@@H](O)[C@@H]1C=CCCC1)NC(=O)[C@@H]2CCCl,Potency,[3],26.3 nM (active)
same,Potency,[4],20.9 nM (active)
same,Potency,[10],23.5 nM (active)
same,Potency,[11],37.2 nM (active)
same,Potency,[5],33.2 nM (active)
CC(C)C(=O)O[C@H]1[C@@H]2[C@H](C)C(=O)O[C@@H]2C[C@@H](C)[C@@H]2C=CC(=O)[C@]21C,Potency,[1],inactive
same,Potency,[2],inactive
Cn1c(CCCCCCC(=O)NO)nc2cc(N(CCCl)CCCl)ccc21,Potency,[3],2630 nM (active)
same,Potency,[4],2350 nM (active)
same,Potency,[10],1480 nM (active)
same,Potency,[6],2630 nM (active)
same,Potency,[12],2950 nM (active)
Cc1nc2ccccn2c1P(=S)(c1ccccc1)c1ccccc1,Potency,[2],inactive
Cc1c(N)nc([C@H](CC(N)=O)NC[C@@H](N)C(N)=O)nc1C(=O)N[C@H](C(=O)N[C@@H](C)[C@H](O)[C@@H](C)C(=O)N[C@@H](C(=O)NCCc1nc(-c2nc(C(=O)NCCC[S+](C)C)cs2)cs1)[C@@H](C)O)C(O[C@H]1O[C@H](CO)[C@H](O)[C@@H](O)[C@H]1O[C@H]1O[C@H](CO)[C@@H](O)[C@H](OC(N)=O)[C@@H]1O)c1cnc[nH]1 (stereo partly drawn),viability,[3],100%
same,Potency,[4],inactive
same,Potency,[10],4560 nM (active)
same,Potency,[11],8110 nM (active)
same,Potency,[5],inactive
same,Potency,[6],inactive
same,Potency,[12],inactive
CC(C)OC(=O)c1ccnc2cc(C(OCCN3CCCCC3)c3ccccc3Cl)sc12 (stereo not drawn),Potency,[2],inactive
COc1cccc(CNc2ccc(S(=O)(=O)Nc3nc(C)c(C)s3)cc2)c1O,Potency,[7],12700 nM (active)
same,Potency,[9],10100 nM (active)
COC1CC(OC2CCC3(C=O)C(CCC4C3CCC3(C)C(C5=CC(=O)OC5)CCC43O)C2)OC(C)C1OC1OC(CO)C(O)C(O)C1O (stereo not drawn),Potency,[1],inactive
same,Potency,[2],inactive
C[C@]12CC[C@@H](O)C[C@@H]1CC[C@@H]1[C@@H]2CC[C@]2(C)C(=O)[C@@H](Br)C[C@@H]12,Potency,[1],inactive
same,Potency,[2],inactive
COC[C@H]1OC(=O)c2coc3c2[C@@]1(C)C1=C(C3=O)[C@@H]2CC[C@H](O)[C@@]2(C)C[C@H]1OC(C)=O,Potency,[3],18600 nM (active)
same,Potency,[4],10500 nM (active)
same,Potency,[10],5900 nM (active)
same,Potency,[11],5250 nM (active)
same,Potency,[12],8330 nM (active)
COC(=O)[C@@]12OC[C@]34[C@H]([C@@H](O)[C@@H]1O)[C@@]1(C)CC(=O)C(O)=C(C)[C@@H]1C[C@H]3OC(=O)[C@H](OC(=O)/C=C(\C)C(C)C)[C@@H]24,Potency,[3],26.3 nM (active)
same,Potency,[4],7.4 nM (active)
same,Potency,[10],3 nM (active)
same,Potency,[5],3.3 nM (active)
c1cncc(OC[C@@H]2CCN2)c1,Potency,[2],inactive
COc1ccc(-n2c(C)cc(-c3nnc4n3CCCCC4)c2C)cc1,Potency,[7],10100 nM (active)
same,Potency,[8],12700 nM (active)
same,Potency,[2],inactive
same,Potency,[9],12700 nM (active)
S=P(c1ccccc1)(c1ccccc1)c1c(-c2ccccc2)[nH]c2ccccc12,Potency,[2],inactive
O=C(CBr)N1CC([N+](=O)[O-])([N+](=O)[O-])C1,Potency,[3],38200 nM (active)
same,Potency,[4],34000 nM (active)
same,Potency,[10],34000 nM (active)
same,Potency,[5],inactive
CO[C@H]1[C@H](O)[C@H](O[C@H]2CC[C@]3(C=O)C4CC[C@]5(C)[C@H](C6=CC(=O)OC6)CC[C@]5(O)C4CC[C@@H]3C2)O[C@@H](C)[C@@H]1O (stereo partly drawn),Potency,[1],inactive
same,Potency,[2],inactive
CO[C@H]1CCC(O[C@H]2C[C@H]([C@]3(C)CC[C@]4(C[C@H](O)[C@@H](C)[C@@H]([C@@H](C)/C=C(\C)C(=O)[C@H](C)C[C@H](C)C(=O)O)O4)O3)O[C@]3(O[C@@H]([C@H]4O[C@@](O)(CO)[C@H](C)C[C@@H]4C)C[C@@H]3C)[C@@H]2C)O[C@@H]1C (stereo partly drawn),Potency,[3],1480 nM (active)
same,Potency,[4],235 nM (active)
same,Potency,[10],372 nM (active)
same,Potency,[11],148 nM (active)
same,Potency,[5],2630 nM (active)
same,Potency,[6],1660 nM (active)
same,Potency,[12],263 nM (active)
CCN1CCN(C(=O)Cc2ccc(Nc3ncc(F)c(Nc4ccc(C(=O)Nc5ccccc5Cl)cc4)n3)cc2)CC1,Potency,[1],inactive
same,Potency,[2],inactive
same,Potency,[3],5250 nM (active)
same,Potency,[10],1480 nM (active)
same,Potency,[5],3720 nM (active)
same,Potency,[6],6610 nM (active)
same,Potency,[12],7420 nM (active)
Cc1[nH]nc2ccc(-c3cncc(OC[C@@H](N)Cc4c[nH]c5ccccc45)c3)cc12,Potency,[1],inactive
same,Potency,[2],inactive
same,Potency,[3],1050 nM (active)
same,Potency,[4],934 nM (active)
same,Potency,[10],263 nM (active)
same,Potency,[11],742 nM (active)
same,Potency,[12],934 nM (active)

# Reference: PubChem BioAssay (NCATS)
